Source: PubChem BioAssay AID1159580 (chemical genetic matrix, 2015)
The whole screen tested about 5,500 compounds, of which about 2,000 (36%) were called active. Another 18% or so got no clear call; they are omitted. Cut-off read from the data, not from the text of the source: active = normalized growth mostly below about 0.91 (no sharp cut-off); inconclusive = no clear call, values can overlap the other calls; inactive = mostly above about 0.92. Some of the results follow.

Assay: chemical genetic growth profiling, strain panel (AID 1159580);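 note: tested at 20 µM; growth read once vehicle control cultures reached saturation at 30 °C; 1 = growth at the plate median or of vehicle wells; lower values mean less growth of the strain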
Details: growth OD

Measured: normalized growth

CCCN(CCC)S(=O)(=O)c1ccc(C(=O)O)cc1
inactive: S. cerevisiae deletion strains, locus YJR075W, strain HOC1, stronger effect = lower value 1 | S. cerevisiae deletion strains, locus YKL009W, strain mrt4, stronger effect = lower value 0.998 | S. cerevisiae deletion strains, locus YKL068W, stronger effect = lower value 0.998 | S. cerevisiae deletion strains, locus YKL085W, strain MDH1 (second series), stronger effect = lower value 1 | S. cerevisiae deletion strains, locus YKL085W, strain MDH1, stronger effect = lower value 1 | S. cerevisiae deletion strains, locus YKL160W, strain elf1, stronger effect = lower value 0.971 | S. cerevisiae deletion strains, locus YKL190W, strain CNB1, stronger effect = lower value 0.983 | S. cerevisiae deletion strains, locus YKR001C, strain vps1, stronger effect = lower value 1.02 | S. cerevisiae deletion strains, locus YKR026C, strain gcn3, stronger effect = lower value 0.988 | S. cerevisiae deletion strains, locus YKR091W, strain srl3, stronger effect = lower value 0.993 | S. cerevisiae deletion strains, locus YLL001W, strain dnm1, stronger effect = lower value 0.952 | S. cerevisiae deletion strains, locus YLL026W, stronger effect = lower value 0.984 | S. cerevisiae deletion strains, locus YLL041C, strain sdh2, stronger effect = lower value 0.992 | S. cerevisiae deletion strains, locus YLR027C, strain aat2, stronger effect = lower value 0.973 | S. cerevisiae deletion strains, locus YLR039C, strain RIC1, stronger effect = lower value 1.02 | S. cerevisiae deletion strains, locus YLR058C, strain SHM2, stronger effect = lower value 1 | S. cerevisiae deletion strains, locus YLR102C, strain apc9, stronger effect = lower value 1 | S. cerevisiae deletion strains, locus YLR113W, strain HOG1, stronger effect = lower value 0.976 | S. cerevisiae deletion strains, locus YLR221C, strain rsa3, stronger effect = lower value 0.995 | S. cerevisiae deletion strains, locus YLR258W, strain gsy2, stronger effect = lower value 0.992 | S. cerevisiae deletion strains, locus YLR262C, strain YPT6 (second series), stronger effect = lower value 0.971 | S. cerevisiae deletion strains, locus YLR262C, strain YPT6, stronger effect = lower value 1.01 | S. cerevisiae deletion strains, locus YLR268W, strain sec22, stronger effect = lower value 1.03 | S. cerevisiae deletion strains, locus YLR320W, strain mms22, stronger effect = lower value 0.99 | S. cerevisiae deletion strains, locus YLR330W, strain CHS5, stronger effect = lower value 0.994 | S. cerevisiae deletion strains, locus YLR342W, strain FKS1 (second series), stronger effect = lower value 0.984 | S. cerevisiae deletion strains, locus YLR342W, strain FKS1, stronger effect = lower value 0.961 | S. cerevisiae deletion strains, locus YLR357W, strain rsc2, stronger effect = lower value 0.951 | S. cerevisiae deletion strains, locus YLR370C, strain arc18, stronger effect = lower value 0.974 | S. cerevisiae deletion strains, locus YLR371W, strain rom2, stronger effect = lower value 1.01 | S. cerevisiae deletion strains, locus YLR384C, strain iki3, stronger effect = lower value 0.983 | S. cerevisiae deletion strains, locus YLR418C, strain cdc73, stronger effect = lower value 1.03 | S. cerevisiae deletion strains, locus YML016C, strain PPZ1, stronger effect = lower value 1 | S. cerevisiae deletion strains, locus YML032C, strain rad52, stronger effect = lower value 1.02 | S. cerevisiae deletion strains, locus YML120C, strain ndi1, stronger effect = lower value 0.993 | S. cerevisiae deletion strains, locus YML124C, strain tub3, stronger effect = lower value 1.01 | S. cerevisiae deletion strains, locus YMR058W, strain fet3, stronger effect = lower value 0.991 | S. cerevisiae deletion strains, locus YMR078C, strain ctf18, stronger effect = lower value 1.03 | S. cerevisiae deletion strains, locus YMR125W, strain sto1, stronger effect = lower value 0.983 | S. cerevisiae deletion strains, locus YMR129W, stronger effect = lower value 0.991 | S. cerevisiae deletion strains, locus YMR205C, strain PFK2, stronger effect = lower value 0.984 | S. cerevisiae deletion strains, locus YMR223W, strain ubp8, stronger effect = lower value 0.992 | S. cerevisiae deletion strains, locus YMR231W, strain pep5, stronger effect = lower value 0.986 | S. cerevisiae deletion strains, locus YMR263W, strain SAP30, stronger effect = lower value 1 | S. cerevisiae deletion strains, locus YMR307W, strain GAS1, stronger effect = lower value 1 | S. cerevisiae deletion strains, locus YNL067W, strain RPL9B, stronger effect = lower value 1.01 | S. cerevisiae deletion strains, locus YNL071W, strain lat1, stronger effect = lower value 0.999 | S. cerevisiae deletion strains, locus YNL128W, strain TEP1, stronger effect = lower value 1.01 | S. cerevisiae deletion strains, locus YNL153C, strain GIM3, stronger effect = lower value 1.01 | S. cerevisiae deletion strains, locus YNL183C, strain NPR1, stronger effect = lower value 0.97 | S. cerevisiae deletion strains, locus YNL209W, strain ssb2, stronger effect = lower value 1.01 | S. cerevisiae deletion strains, locus YNL233W, strain BNI4, stronger effect = lower value 0.999 | S. cerevisiae deletion strains, locus YNL248C, strain rpa49, stronger effect = lower value 0.989 | S. cerevisiae deletion strains, locus YNL250W, strain rad50, stronger effect = lower value 1.01 | S. cerevisiae deletion strains, locus YNL271C, strain bni1, stronger effect = lower value 1.01 | S. cerevisiae deletion strains, locus YNL298W, strain CLA4, stronger effect = lower value 1.01 | S. cerevisiae deletion strains, locus YNL307C, strain MCK1, stronger effect = lower value 1.01 | S. cerevisiae deletion strains, locus YNL322C, strain KRE1 (second series), stronger effect = lower value 0.99 | S. cerevisiae deletion strains, locus YNL322C, strain KRE1, stronger effect = lower value 0.997 | S. cerevisiae deletion strains, locus YNR049C, strain mso1, stronger effect = lower value 0.984 | S. cerevisiae deletion strains, locus YNR052C, strain pop2, stronger effect = lower value 1.02 | S. cerevisiae deletion strains, locus YOL006C, strain TOP1, stronger effect = lower value 1.05 | S. cerevisiae deletion strains, locus YOL012C, strain htz1 0.687 | S. cerevisiae deletion strains, locus YOL147C, strain pex11, stronger effect = lower value 1 | S. cerevisiae deletion strains, locus YOR001W, strain rrp6, stronger effect = lower value 0.98 | S. cerevisiae deletion strains, locus YOR061W, strain CKA2, stronger effect = lower value 1 | S. cerevisiae deletion strains, locus YOR069W, strain VPS5, stronger effect = lower value 0.995 | S. cerevisiae deletion strains, locus YOR070C, strain gyp1, stronger effect = lower value 1 | S. cerevisiae deletion strains, locus YOR080W, strain dia2, stronger effect = lower value 0.982 | S. cerevisiae deletion strains, locus YOR083W, strain WHI5, stronger effect = lower value 0.953 | S. cerevisiae deletion strains, locus YOR106W, strain vam3, stronger effect = lower value 0.971 | S. cerevisiae deletion strains, locus YOR136W, strain idh2, stronger effect = lower value 1.02 | S. cerevisiae deletion strains, locus YOR144C, strain elg1, stronger effect = lower value 1.01 | S. cerevisiae deletion strains, locus YOR184W, strain ser1, stronger effect = lower value 1.04 | S. cerevisiae deletion strains, locus YOR231W, strain MKK1, stronger effect = lower value 0.976 | S. cerevisiae deletion strains, locus YOR265W, strain rbl2, stronger effect = lower value 0.992 | S. cerevisiae deletion strains, locus YOR270C, strain vph1, stronger effect = lower value 1 | S. cerevisiae deletion strains, locus YOR290C, strain snf2, stronger effect = lower value 1.01 | S. cerevisiae deletion strains, locus YOR316C, strain cot1, stronger effect = lower value 1.01 | S. cerevisiae deletion strains, locus YPL051W, strain arl3, stronger effect = lower value 0.984 | S. cerevisiae deletion strains, locus YPL055C, strain LGE1, stronger effect = lower value 0.976 | S. cerevisiae deletion strains, locus YPL078C, strain atp4, stronger effect = lower value 0.953 | S. cerevisiae deletion strains, locus YPL106C, strain sse1, stronger effect = lower value 1.01 | S. cerevisiae deletion strains, locus YPL240C, strain hsp82, stronger effect = lower value 0.977 | S. cerevisiae deletion strains, locus YPL241C, strain CIN2, stronger effect = lower value 0.991 | S. cerevisiae deletion strains, locus YPL256C, strain CLN2, stronger effect = lower value 1.04 | S. cerevisiae deletion strains, locus YPR119W, strain clb2, stronger effect = lower value 1.01 | S. cerevisiae deletion strains, locus YPR141C, strain kar3, stronger effect = lower value 1 | S. cerevisiae deletion strains, locus YPR163C, strain tif3, stronger effect = lower value 1.01 | S. cerevisiae deletion strains, locus YPR167C, strain met16, stronger effect = lower value 1.01 | S. cerevisiae deletion strains, strain wtn01, stronger effect = lower value 1.01 | S. cerevisiae strains, strain wild type, stronger effect = lower value 0.99
